Source: PubChem BioAssay AID1479 (National Center for Advancing Translational Sciences (NCATS), 2009)
“And” between values parts separate entries of the source, which are not always exact repeats. Equal entries are not always repeated. Screen size: about 280,000 compounds; about 820 (0.29%) were called active. Inconclusive results (about 1%) are left out. Calls come from the whole dose curve; as a rule, active = well fitted curve in either direction with a large enough effect; inconclusive = small, poorly fitted or top-dose-only effect; inactive = flat fitted curve, though single readings scatter. For the sample, actives were picked, then their nearest neighbours and some compounds at random. Some structures have more than one record in an assay (separate samples or runs), and their calls can disagree.

Experiment: Total Fluorescence Counterscreen for Inhibitors of the Interaction of Thyroid Hormone Receptor and Steroid Receptor Coregulator 2
Conditions: TRb/SRC2 Texas Red total fluorescence interference; series mostly up to 106 µM; fluorescence change, negative = quenching: at the top concentration
Source text: NIH Molecular Libraries Probe Production Network [MLPCN]
NIH Chemical Genomics Center [NCGC]
Assay Provider: R. Kip Guy, St. Jude Children's Research Hospital
Thyroid receptor (TR) regulates many homeostatic processes including basal metabolism, cardiovascular function, body weight, and lipid trafficking. TR modulators are potential therapeutics for obesity and hyperlipidemias but current thyroid analogs have undesirable side effects, particularly cardiac stimulation. To identify inhibitors that specifically prevent the interaction of TR with the steroid receptor […] 2 (SRC2), a fluorescence polarization assay was screened. This assay detects interaction of the ligand-binding domain of human TRb with a Texas Red labeled SRC2 peptide, corresponding to a 20 amino acid region of the nuclear receptor interaction domain (Arnold et al., 2006). Total fluorescence (555 nm excitation and 632 nm emission) was measured to identify potential fluorescent and light absorbing compounds. Such compounds may be artifacts that interfere with the fluorescence polarization assay.
Arnold, L. A.; Estebanez-Perpina, E.; Togashi, M.; Shelat, A.; Ocasio, C. A.; McReynolds, A. C.; Nguyen, P.; Baxter, J. D.; Fletterick, R. J.; Webb, P.; Guy, R. K. A high-throughput screening method to identify small molecule inhibitors of thyroid hormone receptor coactivator binding. Sci STKE 2006, p 13.
NCGC Assay Protocol Summary:
For screening, 5 uL/well 0.6 uM TRb and 20 nM SRC2 Texas Red in protein buffer (20mM Tris hydrochloride, 100mM NaCl, 10% glycerol, 1mM EDTA, 0.01% NP-40, 1mM DTT, 1uM T3 and 5% DMSO) was dispensed into black solid 1536-well plates (Grenier) using a solenoid-based dispenser. Following transfer of 23 nL compound or DMSO vehicle by a pin tool, the plates were centrifuged 15 s at 1000 RPM and incubated 5 hr at ambient temperature. The plates were read by an Envision (Perkin Elmer) to detect fluorescence polarization of SRC2 Texas Red (555 nm excitation and 632 nm emission). Data were normalized to unbound (all components except TRb) and bound SRC2 Texas Red controls. Total fluorescence (TF) was calculated as follows: TF = S + 2P where S and P are fluorescence readings in the parallel and perpendicular channels, respectively.
Keywords: NIH Roadmap, MLPCN, MLI, MLSMR, qHTS, NCGC, qHTS, thyroid hormone receptor, steroid receptor coactivator, fluorescence polarization
% is set by controls: 0 for no effect and ±100 for the full control effect; potency is the fitted concentration of half-maximal effect; tags give direction and shape of the fitted curve or compound fluorescence and quenching.

Structure (SMILES)	fluorescence change, negative = quenching	Potency
CCOCCCNC(=O)c1c(NC(=O)Cc2coc3ccc(C)cc23)sc2c1CCC2		35.5 µM [quencher] (active)
COc1ccc2c(c1)C=CC1(O2)N(CCO)c2ccccc2C1(C)C (stereo not drawn)		50.1 µM [fluorescent] (active)
O=C(Nc1cc(C(F)(F)F)ccc1Cl)c1ccc2c(c1)CCN2S(=O)(=O)c1ccccc1	1.06% (inactive)	
COc1ccc(Cl)cc1NC(=O)CCn1c(=O)c2cccn2c2ccccc21	2.79% (inactive)	
Cc1ccc(C)c(N2CCN(S(=O)(=O)c3ccc4c(c3)C(C(C)C)C(=O)N4)CC2)c1 (stereo not drawn)	-3.11% (inactive)	
CCOc1ccc2nc(N3CCCC(C(=O)Nc4cc(C)ccc4C)C3)sc2c1 (stereo not drawn)		20 µM [quencher] (active)
CCCNC(=O)C(CC)n1nc(CC)n2c(cc3oc(C)cc32)c1=O (stereo not drawn)		22.4 µM [quencher] (active)
CCn1cc2nc(SCc3cccc(F)c3)n(CCc3ccccc3)c(=O)c2n1	-0.462% (inactive)	
COc1cc2ccccc2cc1C(=O)Nc1cccc(-c2nc3ccccc3o2)c1	0.567% (inactive)	
COc1ccc(CCNC(=O)c2cc3cccc4c3n2CC(C)S4)c(OC)c1OC (stereo not drawn)	-1.75% (inactive)	
Cc1ccccc1-c1nc2scc(CCNC(=O)C(=O)Nc3ccc(F)cc3F)n2n1	-1.09% (inactive)	
CCc1cnc2c(c1SCC(=O)N1CCC(C)CC1)c(=O)n(C)c(=O)n2C	0.547% (inactive)	
COc1ccccc1CNC(=O)c1ccccc1NC(=O)c1nsc2ccccc12	-0.019% (inactive)	
Oc1ccc(O)c2c(O)cccc12		28.2 µM [quencher] (active)
CCOc1ccc2nc(N3CCC(C(=O)Nc4cc(C)ccc4C)CC3)sc2c1	4.05% (inactive)	
COc1ccc(-c2nn(CC(=O)Nc3ccccc3F)c3c2cnc2ccc(F)cc23)cc1	0.162% (inactive)	
COc1cc(C(=O)NCC(c2ccc(Cl)cc2)N2CCOCC2)cc(OC)c1OC (stereo not drawn)	0.91% (inactive)	
CCCCNC(=O)CCNC(=O)c1ccc(C(C)(C)C)cc1	-2.87% (inactive)	
COc1ccccc1NC(=O)CN1C(=O)c2ccccc2Sc2ccc(C(=O)N3CCCC3)cc21	-6.38% (inactive)	
CCc1cccc(C)c1Nc1c(-c2ccc(N(C)C)cc2)nc2ncccn12	1.78% (inactive)	
CCC(C(=O)NCc1ccc(OC)cc1)n1nc(C)n2c(cc3occc32)c1=O (stereo not drawn)	-2.44% (inactive)	
Cc1ccc(C)c(Oc2c(C(F)(F)F)oc3c(CN4CCN(C)CC4)c(O)ccc3c2=O)c1	0.669% (inactive)	
CCOc1cc(NC(=S)NCCCOC)c(OCC)cc1NC(=O)c1ccco1		7940 µM [quencher] (active)
Cc1ccccc1CNC(=O)C1CCCN(S(=O)(=O)N(C)c2ccc(F)cc2)C1 (stereo not drawn)	-1.26% (inactive)	

Structure (SMILES)	fluorescence change, negative = quenching	Potency
O=C(CN1CCSc2ccccc21)N1CCN(c2ccccc2)CC1	-0.0734% (inactive)	
Oc1c(Cl)cc(Cl)c(Cl)c1Cc1c(O)c(Cl)cc(Cl)c1Cl		inactive and 44.7 µM [quencher] (active)
COc1cc(NC(=O)c2cc(C3CC3)nc3c2c(C)nn3-c2ccccc2)cc(OC)c1	-0.897% (inactive)	
CCOc1ccc2nc(C(=O)N3CCCC(C)C3)sc2c1 (stereo not drawn)	1.97% (inactive)	
Cn1nnnc1SCCCNCc1ccc(Cl)cc1	8.98% (inactive)	
COc1ccc(C)cc1N(CC(=O)N1CCC(C)CC1)S(=O)(=O)c1ccc(C)cc1	6.06% (inactive)	
CC(Sc1oc(-c2ccco2)nc1S(=O)(=O)c1ccc(Br)cc1)c1ccccc1 (stereo not drawn)	1.02% (inactive)	
COc1ccc2c(c1)C(SCC(=O)NCc1ccccc1)CC(C)(C)O2 (stereo not drawn)	-2.94% (inactive)	
CC(=O)N1CCCc2cc(S(=O)(=O)N3CCC(C(=O)NCc4ccc(F)cc4)CC3)ccc21	-33.4% (inactive)	
COC(=O)c1cc(NC(=O)c2sc3ccccc3c2Cl)cc(C(=O)OC)c1	3.06% (inactive)	
CCOC(=O)c1ccc(NC(=O)CCS(=O)(=O)c2ccc3c(c2)oc(=O)n3C)cc1	-4.02% (inactive)	
CCc1ccccc1N1C(=O)CN(S(=O)(=O)CC)CC1(C)C(=O)NC1CCCCC1 (stereo not drawn)		17.8 µM [quencher] (active)
Cc1c(-c2nc(-c3ccc4c(c3)OCO4)no2)nnn1-c1ccc(Br)cc1F	0.271% (inactive)	
Cc1ccc(S(=O)(=O)n2nc(-c3ccc(Cl)cc3)nc2NCc2ccccc2)cc1		1000 µM [quencher] (active)
CC(C)(C)OC(=O)N1CCC(c2c(C(=O)Nc3ccc4c(c3)OCO4)cnn2-c2ccccc2)CC1	-6.82% (inactive)	
CCCC/C=C/CCCCO	-3.09% [at 201 µM] (inactive)	
O=C(Cn1c(=O)n(Cc2cccs2)c(=O)c2cccnc21)Nc1ccc(F)cc1	-105% [at 53 µM] (inactive)	
CCS(=O)(=O)N1CCc2cc(C(=O)NCc3ccc(C)cc3)ccc21	-1.18% (inactive)	
N#C/C(=C\c1ccc(N2CCOCC2)o1)C(=O)N1CCOCC1	0.512% (inactive)	
CCCCCCCCCCCCCCCC	-2.34% [at 201 µM] (inactive)	
c1ccc(CNc2ncnc3[nH]ncc23)cc1	-2.45% (inactive)	
COC(=O)c1ccc(NC(=O)CCc2c(C)nc3c(c(C)nn3-c3ccc(C)cc3)c2C)cc1	-1.65% (inactive)	
Cc1ccc(C)c2sc(NC(=O)c3ccc(S(=O)(=O)N4CCCC4)cc3)nc12	-1.98% (inactive)	
CCC(=O)Nc1cccc(C(=O)OCc2cc(=O)n3nc(CC)sc3n2)c1	-0.224% (inactive)	
